PubChem BioAssay (EPA / NIEHS)
Inconclusive results are not listed. Activity calls are given as the source filed them. Rule for the calls, unless noted: active = hit-call score of the fitted dose curve at least 0.9, where 1 is the maximum; inconclusive = response in the unintended direction; inactive = score below 0.9.

Tests used:
[1] = molecular target: Nucleoli Translocation, AR (gene 367) (UniProt P10275); assay: UPITT_HCI_U2OS_AR_TIF2_Nucleoli_Agonist: University of Pittsburgh U2OS Androgen Receptor-Transcriptional Intermediary Factor 2 (AR-TIF2) Agonism High Content Imaging Assay for Nucleoli Translocation (AID 2283998)
Method in brief: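 Readout is red (AR-RFP) fluorescence localized to nucleoli, measured by high-content imaging and analysed for increase relative to DMSO. Compound series spanned 0.195 to 50 uM final in 0.5% DMSO.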

[2] = molecular target: Ratio of Nucleoli Translocation and Cytoplasm, AR (gene 367) (UniProt P10275); assay: UPITT_HCI_U2OS_AR_TIF2_Nucleoli_Cytoplasm_Ratio_Antagonist: University of Pittsburgh U2OS Androgen Receptor-Transcriptional Intermediary Factor 2 (AR-TIF2) Antagonism High Content Imaging Assay for Ratio of Nucleoli Translocation and Cytoplasm (AID 2283999);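 note: antagonists lower the DHT-driven ratio of nucleolar to cytoplasmic red signal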
Method in brief: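 U2OS cells co-expressing RFP-tagged human AR and GFP-tagged TIF2, antagonist mode with DHT as baseline. Nucleolar-to-cytoplasmic red fluorescence ratio imaged by high-content microscopy; final compound 20 uM (0.2% DMSO) primary, 0.195–50 uM (0.5% DMSO) concentration-response.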

[3] = molecular target: Ratio of Nucleoli Translocation and Cytoplasm, AR (gene 367) (UniProt P10275); assay: UPITT_HCI_U2OS_AR_TIF2_Nucleoli_Cytoplasm_Ratio_Agonist: University of Pittsburgh U2OS Androgen Receptor-Transcriptional Intermediary Factor 2 (AR-TIF2) Agonism High Content Imaging Assay for Ratio of Nucleoli Translocation and Cytoplasm (AID 2284000);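 note: hits raise the red nucleolar to cytoplasm ratio above vehicle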
Method in brief: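 Read-out first: nucleolar-to-cytoplasm ratio of red (AR-RFP) signal, quantified by high-content imaging in U2OS cells co-expressing TIF2-GFP. Activity is scored as signal increase over DMSO. Single-point screening used 20 uM final (0.2% DMSO).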

[4] = CCTE_Harrill_HTTr_Apoptosis_MCF7: CCTE's 6-hour Apoptosis Assessment for the High-Throughput Transcriptomics (HTTr) Platform, in MCF-7 cells cultured in DMEM + 10% fetal bovine serum, Harrill Lab (AID 2284011; active = hit-call score of the fitted dose curve at least 0.9, where 1 is the maximum; inactive = score below 0.9)
Method in brief: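 MCF-7 (DMEM + 10% FBS), 384-well; 8-pt dilution series, 6 h chemical exposure; caspase-3/7 activation via CellEvent Caspase 3/7 Green, HCI; bidirectional fit vs DMSO.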

[5] = CCTE_Harrill_HTTr_CellCount_MCF7: CCTE's Cell Proliferation Assessment for the High-Throughput Transcriptomics (HTTr) Platform, Harrill Lab (AID 2284012);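 note: cells exposed to compound for six hours; intended direction is loss of nuclei count meaning fewer cells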
Method in brief: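 MCF7 cells exposed 6 hours to an eight-point dilution series; Hoechst-stained nuclei counted by high-content imaging. Bidirectional curve fitting against DMSO baseline.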

[6] = CCTE_Harrill_HTTr_Viability_MCF7: CCTE's 6-hour Cell Viability Assessment for the High-Throughput Transcriptomics (HTTr) Platform, in MCF-7 cells cultured in DMEM + 10% fetal bovine serum, Harrill Lab (AID 2284010; active = hit-call score of the fitted dose curve at least 0.9, where 1 is the maximum; inactive = score below 0.9)
Method in brief: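 MCF-7 cells in DMEM + 10% FBS, 384-well, exposed 6 h to an eight-point dilution series. Membrane integrity scored by high-content imaging of propidium iodide exclusion; bidirectional fit versus DMSO.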

Measured: outcome

Chain of Ratio of Nucleoli Translocation and Cytoplasm, AR (gene 367) (P10275 whole entry, looked up): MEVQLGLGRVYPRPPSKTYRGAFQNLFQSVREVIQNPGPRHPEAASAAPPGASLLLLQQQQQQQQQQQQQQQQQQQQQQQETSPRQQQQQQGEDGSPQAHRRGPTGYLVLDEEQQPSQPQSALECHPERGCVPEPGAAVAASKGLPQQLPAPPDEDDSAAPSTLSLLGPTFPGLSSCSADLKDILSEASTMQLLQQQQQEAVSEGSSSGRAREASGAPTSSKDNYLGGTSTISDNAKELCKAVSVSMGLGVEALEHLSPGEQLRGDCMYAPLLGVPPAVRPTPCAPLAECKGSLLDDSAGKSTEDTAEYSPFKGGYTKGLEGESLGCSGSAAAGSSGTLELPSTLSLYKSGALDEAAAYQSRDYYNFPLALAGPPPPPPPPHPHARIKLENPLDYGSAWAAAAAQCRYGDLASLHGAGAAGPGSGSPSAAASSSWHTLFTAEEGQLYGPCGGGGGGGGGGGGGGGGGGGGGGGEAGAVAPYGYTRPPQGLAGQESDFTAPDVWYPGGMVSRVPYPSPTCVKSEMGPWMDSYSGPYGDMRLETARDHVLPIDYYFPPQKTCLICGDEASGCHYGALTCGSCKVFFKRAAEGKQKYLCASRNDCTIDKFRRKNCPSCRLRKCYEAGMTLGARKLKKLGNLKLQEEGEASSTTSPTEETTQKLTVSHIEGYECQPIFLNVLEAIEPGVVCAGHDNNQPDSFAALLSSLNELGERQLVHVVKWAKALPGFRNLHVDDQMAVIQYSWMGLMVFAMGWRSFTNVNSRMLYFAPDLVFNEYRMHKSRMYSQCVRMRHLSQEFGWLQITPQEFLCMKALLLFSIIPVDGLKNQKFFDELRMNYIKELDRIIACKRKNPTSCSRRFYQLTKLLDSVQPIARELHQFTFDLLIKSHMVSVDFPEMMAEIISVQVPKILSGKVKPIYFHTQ
Chain of Nucleoli Translocation, AR (gene 367) (P10275 whole entry, looked up): as above

Clc1c(Cl)c(Cl)c2c(c1Cl)Oc1c(Cl)c(Cl)c(Cl)c(Cl)c1O2
not listed: [6]
inactive: all other assays above

Cc1cc(N)ccc1N
inactive: [6] | [4] | [5]

ClC1=C(Cl)[C@]2(Cl)[C@H]3[C@H]([C@H](Cl)C(Cl)[C@@H]3Cl)[C@@]1(Cl)C2(Cl)Cl (some centres not stated)
not listed: [5]
inactive: all other assays above

O=S1OC[C@@H]2[C@H](CO1)[C@]1(Cl)C(Cl)=C(Cl)[C@]2(Cl)C1(Cl)Cl (some centres not stated)
inactive: [1] | [2] | [3] | [4]
